The values that follow come from PubChem BioAssay (NCI).

A short description of experiment [1]: NCI Yeast Anticancer Drug Screen. Data for the rad50 strain (AID 155).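 Further: 0% = growth of vehicle-only cultures of the same strain.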 The note with it: S. cerevisiae rad50 strain growth inhibition; at 50.0 µM; stronger effect = higher value. The method, boiled down: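 Relative growth inhibition (compound vs vehicle) was measured in yeast with a defined repair-gene alteration.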
Experiment [2] can be described thus: NCI Yeast Anticancer Drug Screen. Data for the mec2-1 strain (AID 157). The note with it: S. cerevisiae mec2-1 strain, at 50.0 µM, stronger effect = higher value. The method, boiled down: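 Using mec2-1 yeast: add compound, measure growth, express inhibition versus vehicle-treated cultures.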
Experiment [3] can be described thus: NCI Yeast Anticancer Drug Screen. Data for the sgs1 mgt1 strain (AID 161).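 Further: 0% = growth of cultures given vehicle only.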 The following applies: S. cerevisiae sgs1 mgt1 strain, at 50.0 µM, stronger effect = higher value. The method, boiled down: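 Growth of a repair-deficient yeast mutant was monitored after compound treatment and expressed as inhibition relative to vehicle-treated cultures.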
The nature of experiment [4]: NCI Yeast Anticancer Drug Screen. Data for the cln2 rad14 strain (AID 165).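 Further: 0% = growth equal to vehicle treated cultures.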 The following applies: S. cerevisiae cln2 rad14 strain, at 50.0 µM, stronger effect = higher value. In short, it runs like this:
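Yeast strain cln2 rad14, bearing defects in cell cycle control and DNA repair, serves as the test system; values reflect growth inhibition compared with vehicle.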

Experiment [5] in a line: NCI Yeast Anticancer Drug Screen. Data for the bub3 strain (AID 167). The note with it: S. cerevisiae bub3 mutant strain, at 50.0 µM, stronger effect = higher value. In short, it runs like this:
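Screening used yeast with an engineered genetic alteration affecting cell cycle control. Compound-exposed cultures were compared with vehicle cultures, and reduced growth was taken as inhibition.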

Experiment [6] can be described thus: NCI Yeast Anticancer Drug Screen. Data for the mlh1 rad18 strain (AID 175). The following applies: S. cerevisiae mlh1 rad18 strain growth inhibition; at 50.0 µM; stronger effect = higher value. In short, it runs like this:
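Steps: expose repair-defective yeast to compound; measure growth; express inhibition against vehicle-treated controls.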

This is part of a sample that, as a whole, favours compounds with a hit. Of some 79,000 tested, about 15% had one in any assay. Unmarked numbers belong to inactive results. Active and inactive are the calls of the source. No stated cut-off is given here; in the data, active means growth inhibition above about 70%; inactive means the rest.

`c1ccc2c(c1)[nH]c1ccncc12`: the growth inhibition in experiment [1] is -0.85%; in experiment [2] it was 0.1%; in experiment [3], -1.6%; in experiment [4], -40%; in experiment [5] it was -9.7%; in experiment [6], 3.7%.

In the case of `Clc1cc(Cl)c2ccc3c(Cl)cc(Cl)c4ccc1c2c43`, the growth inhibition in experiment [1] is -18.6%; in experiment [2], -33.3%; in experiment [3], -10.8%; in experiment [4] it was 7.3%; in experiment [5], -30.8%; in experiment [6], -20.6%.

For the compound `COc1ccc(C(=O)/C=C/c2cc(C(C)(C)C)c(O)c(C(C)(C)C)c2)cc1`, the growth inhibition is 17.4% in experiment [1]; -1.2% in experiment [2]; 14.6% in experiment [3]; 25.4% in experiment [4]; 7.8% in experiment [5]; 18.2% in experiment [6].

In the case of `O=C1C(OCc2ccccc2)=C(c2ccccc2)C(=O)N1c1ccccc1`, the growth inhibition in experiment [1] was -1.75%; in experiment [2], -13.2%; in experiment [3], 2.2%; in experiment [4], 24.8%; in experiment [5], -11.6%; in experiment [6], -9.75%.

For the compound `CCN(CC)c1nc2c(c(=O)n(C)c(=O)n2C)n1CCCNCC(O)c1ccc(O)c(O)c1` (stereo not given), the growth inhibition is -15.7% in experiment [1]; -16.4% in experiment [2]; -30.9% in experiment [3]; -47.1% in experiment [4]; -1.85% in experiment [5]; -31.5% in experiment [6].

For `COCn1c2ccc(OC(C)=O)cc2c2c(=O)oc(N(C)C)nc21`, the growth inhibition in experiment [1] is -14.8%; in experiment [2] it was -31.6%; in experiment [3] it was -29.4%; in experiment [4], -5.5%; in experiment [5], -11.6%; in experiment [6] it was -11.7%.

`N#CC(Nc1ccccc1)c1ccc(C(C#N)Nc2ccccc2)cc1` (stereo not given): the growth inhibition is 3.2% in experiment [1]; 8.2% in experiment [2]; -45.2% in experiment [3]; -21.1% in experiment [4]; -16.2% in experiment [5]; -34.2% in experiment [6].

For `CC1(C)CC(N2CCN(C3CC(C)(C)NC(C)(C)C3)CC2)CC(C)(C)N1`, the growth inhibition was -12.7% in experiment [1]; -19.6% in experiment [2]; -18.8% in experiment [3]; -8.3% in experiment [4]; -14.2% in experiment [5]; -29.6% in experiment [6].

With `N/C(=N\OC(=O)Nc1cccc(Cl)c1)C(Cl)(Cl)Cl`, the growth inhibition in experiment [1] was 96.8% (active); in experiment [2], 99.5% (active); in experiment [3], 99.5% (active); in experiment [4], 96.3% (active); in experiment [5] it was 99.2% (active); in experiment [6] it was 99% (active).

For the compound `O=C(Nc1ccccc1)OC1CCCC12CC2` (stereo not given), the growth inhibition in experiment [1] was 8.7%; in experiment [2] it was 4.9%; in experiment [3], -16.1%; in experiment [4], -4.8%; in experiment [5], -2.25%; in experiment [6], 23.1%.

As to `COc1ccc(C(=O)CC(Sc2ccccc2N)c2ccc(OC)cc2)cc1` (stereo not given), the growth inhibition in experiment [1] was -16.6%; in experiment [2], -17.9%; in experiment [3], 8.95%; in experiment [4] it was -10%; in experiment [5] it was 6.3%; in experiment [6], -7.3%.

In the case of `O=P(CCC(F)(F)C(F)(F)C(F)(F)C(F)(F)C(F)(F)C(F)(F)C(F)(F)F)(N1CC1)N1CC1`, the growth inhibition in experiment [1] was 25.4%; in experiment [2], -1.9%; in experiment [3], 8.15%; in experiment [4] it was -9.75%; in experiment [5], -1.2%; in experiment [6], 1.95%.

On to `CC(=O)N(C)CC(c1c(C)[nH]c2ccccc12)c1c(C)[nH]c2ccccc12`, for which the growth inhibition in experiment [1] was 15.3%; in experiment [2], -12.3%; in experiment [3], 2.2%; in experiment [4], -4%; in experiment [5], 18%; in experiment [6], 40.7%.

`O=C(O)c1c(Br)c(Br)c(Br)c(Br)c1C1c2ccc(O)cc2Oc2cc(O)ccc21`: the growth inhibition in experiment [1] is 20.4%; in experiment [2], 25%; in experiment [3] it was 35%; in experiment [4] it was -7.75%; in experiment [5], -2.6%; in experiment [6] it was 26.6%.

Regarding `COC(=O)CCC(NC(=S)N/N=C(\C)c1cccs1)C(=O)OC` (stereo not given), the growth inhibition in experiment [1] was 14.1%; in experiment [2] it was -10.3%; in experiment [3] it was 17.3%; in experiment [4], 0.45%; in experiment [5], 7.4%; in experiment [6], -0.25%.

Turning to `Cc1ccc(C(=O)Nc2c(C)cccc2C)cc1`, the growth inhibition was 3.45% in experiment [1]; -40.7% in experiment [2]; 13.5% in experiment [3]; 3.65% in experiment [4]; -4.7% in experiment [5]; -5.95% in experiment [6].

In the case of `Cc1c(Cl)c(N)c(Cl)c(Cl)c1Cl`, the growth inhibition in experiment [1] is 15.7%; in experiment [2], -4.5%; in experiment [3], 19.1%; in experiment [4], -7.3%; in experiment [5] it was 28.6%; in experiment [6] it was 8.75%.

For `CCN(CC)CCN(C)CCN(CC)CC`, the growth inhibition was 14.1% in experiment [1]; 1.7% in experiment [2]; 18.6% in experiment [3]; 9.8% in experiment [4]; 38.7% in experiment [5]; 17.6% in experiment [6].

As to `O=C(OCC1OC(n2cnc3c(Cl)ncnc32)C(OC(=O)c2ccccc2)C1OC(=O)c1ccccc1)c1ccccc1` (stereo not given), the growth inhibition was -16.6% in experiment [1]; -21.2% in experiment [2]; -13.2% in experiment [3]; 5.6% in experiment [4]; -12.8% in experiment [5]; -13.3% in experiment [6].

With `Nc1nc(=O)n(CCCOc2cccc(Cl)c2)cc1-c1ccc(Cl)c(Cl)c1`, the growth inhibition in experiment [1] is 52.6%; in experiment [2], 49.4%; in experiment [3], 52.2%; in experiment [4] it was 68.8%; in experiment [5] it was 87% (active); in experiment [6], 51.5%.
